Consider seven compounds from PubChem BioAssay (Tox21).

Values joined by “and” are separate entries in the source; they are usually repeats but may differ in a detail not shown here. Identical values can stand only once. Inconclusive results are not listed. Where a structure was tested more than once in an assay, its records may differ in their call. Active and inactive are the calls of the source. Unless noted, calls follow the shape of the dose curve; as a rule, active = well fitted curve in the direction sought with a large enough effect in the repeat runs; inconclusive = weak or mixed curves; inactive = no such curve, though single readings can be large; an effect the other way counts as inactive or inconclusive.

The nature of test [1]: qHTS assay to test for compound auto fluorescence at 535 nm (green) in HEK293 cells (AID 720680).
Test [2] is described as follows: qHTS assay to test for compound auto fluorescence at 460 nm (blue) in HEK293 cell free culture (AID 720681). An outline of the steps: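 Blue fluorescence (Ex 405/Em 460 nm, triamterene-equivalent) was read immediately after pin transfer of compound or DMSO into medium (DMEM, 10% FBS) without cells.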
(qHTS replaces the single test concentration by a dilution series.)

Test [3] in a line: qHTS assay to test for compound auto fluorescence at 535 nm (green) in HEK293 cell free culture (AID 720682). An outline of the steps:
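Green-label autofluorescence (485 nm excitation, 535 nm emission) measured on compound added to cell-free culture medium (DMEM, 10% FBS). Output is expressed relative to fluorescein.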

Test [4] in a line: qHTS assay to test for compound auto fluorescence at 590 nm (red) in HEK293 cell free culture (AID 720683). An outline of the steps: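 Red-channel autofluorescence of compounds in culture medium (DMEM, 10% FBS), no cells, measured at 540/590 nm. Rose Bengal sodium is the reference fluorophore for equivalence.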
A short description of test [5]: qHTS assay to test for compound auto fluorescence at 590 nm (red) in HepG2 cell free culture (AID 720684). An outline of the steps: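 No cells present: MEM + 10% FBS only. Compound pinned in, red label read (540/590 nm). Activity = fluorescence equivalent to Rose Bengal sodium.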
Test [6] in a line: qHTS assay to test for compound auto fluorescence at 460 nm (blue) in HepG2 cell free culture (AID 720685). In outline: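 Cell-free plates of MEM plus 10% FBS received 23 nL compound or DMSO vehicle; blue-channel (405/460 nm) intensity scored against triamterene as reference fluorophore.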
Test [7] can be described thus: qHTS assay to test for compound auto fluorescence at 460 nm (blue) in HepG2 cells (AID 720687). An outline of the steps: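 Blue-channel autofluorescence (Ex/Em 405/460 nm, triamterene-equivalent) was measured after 1 hr compound exposure at 37 C, 5% CO2. Cells were HepG2, plated overnight at 37 C in MEM plus 10% FBS.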
The nature of test [8]: qHTS assay to identify small molecule antagonists of the glucocorticoid receptor (GR) signaling pathway - cell viability counter screen (AID 720693). Also: nearly all actives have a fitted effect of over 55% in size.
Test [9] can be described thus: qHTS assay for identifying genotoxic compounds that show differential cytotoxicity against isogenic chicken DT40 cell lines with known DNA damage response pathways - wild type cell line (AID 743012). Also: nearly all actives have a fitted effect of over 60% in size. Also: potency is read from the fitted curve at half-maximal effect. An outline of the steps: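 Viability by ATP luminescence (CellTiter-Glo, 30 min RT) after 40 h compound treatment at 37 C/5% CO2, using 300 parental DNA repair-proficient DT40 cells per well.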

A short description of test [10]: qHTS assay for identifying genotoxic compounds that show differential cytotoxicity against isogenic chicken DT40 cell lines with known DNA damage response pathways - Rev3 mutant cell line (AID 743014). Also: nearly all actives have a fitted effect of over 55% in size. Also: potency is read from the fitted curve at half-maximal effect.
The nature of test [11]: qHTS assay for identifying genotoxic compounds that show differential cytotoxicity against isogenic chicken DT40 cell lines with known DNA damage response pathways - Rad54/Ku70 mutant cell line (AID 743015). Also: nearly all actives have a fitted effect of over 60% in size. Also: potency is read from the fitted curve at half-maximal effect.
The nature of test [12]: qHTS assay to identify small molecule antagonists of the androgen receptor (AR) signaling pathway - cell viability counter screen (AID 743033; also: nearly all actives have a fitted effect of over 45% in size).
The nature of test [13]: qHTS assay to identify small molecule antagonists of the androgen receptor (AR) signaling pathway using the MDA cell line - cell viability counter screen (AID 743041; also: nearly all actives have a fitted effect of over 45% in size). In outline: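 Using the breast carcinoma line MDA-kb2 AR-luc, test chemicals were co-incubated with R1881 for 16 h; CellTiter-Fluor reagent, added at 15.5 h, provided a fluorescence measure of live cells.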

The target in test [14] is Glucocorticoid receptor (Homo sapiens) (UniProt P04150). As to the kind of experiment: qHTS assay to identify small molecule agonists of the glucocorticoid receptor (GR) signaling pathway (AID 720691; active = well fitted activation curve with a large enough effect in the signal ratio in the repeat runs, not every such curve was filed as active; the % refers to the signal ratio). The conditions noted are these: GR-bla HeLa, beta-lactamase reporter ratio, 18 h; activation: at 62.4 µM (top of the series). In outline: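 Agonist-mode qHTS in HeLa cells stably expressing a glucocorticoid-response-element beta-lactamase reporter. Fluorescence intensity read with FRET substrate (2 h, room temperature) after 18 h compound treatment at 37 C.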

The target is the same in test [15]. As to the kind of experiment: qHTS assay to identify small molecule antagonists of the glucocorticoid receptor (GR) signaling pathway (AID 720692; active = well fitted inhibition curve with a large enough effect in the signal ratio in the repeat runs, not every such curve was filed as active; the % refers to the signal ratio). An outline of the steps: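 Inhibition of dexamethasone-driven (5 nM final) beta-lactamase expression was measured in GRE-reporter HeLa cells over 18 h at 37C. Fluorescence was read after 2 h with the B/G FRET substrate at room temperature.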

Test [16] addresses Androgen receptor (Homo sapiens) (UniProt P10275). Put plainly: qHTS assay to identify small molecule antagonists of the androgen receptor (AR) signaling pathway (AID 743035; active = well fitted inhibition curve with a large enough effect in the signal ratio in the repeat runs, not every such curve was filed as active; the % refers to the signal ratio). In outline: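 Antagonist mode: AR-bla HEK293 cells co-treated with test compounds and agonist R1881 for 16 h at 37C, 5% CO2. Beta-lactamase activity read as FRET fluorescence after 2 h room-temperature substrate loading.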

The target is the same in test [17]. Put plainly: qHTS assay to identify small molecule agonists of the androgen receptor (AR) signaling pathway (AID 743036; active = well fitted activation curve with a large enough effect in the signal ratio in the repeat runs, with a control signal flat, not every such curve was filed as active; the % refers to the signal ratio). In outline: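 AR-UAS-bla HEK293 cells, plated 4 h before dosing, were treated with compound for 16 h at 37C. beta-Lactamase reporter read after 2 h with LiveBLAzer B/G FRET substrate at room temperature.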
For test [18] the target is unchanged. Put plainly: qHTS assay to identify small molecule agonists of the androgen receptor (AR) signaling pathway using the MDA cell line (AID 743040; also: nearly all actives have a fitted effect of over 20% in size). An outline of the steps:
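Stable MMTV-luciferase reporter in MDA-kb2 cells; note the promoter carries GR as well as AR response elements. 16 h compound treatment, 37C, 0% CO2; ONE-Glo luminescence endpoint.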

Test [19] shares this target. As to the kind of experiment: qHTS assay to identify small molecule antagonists of the androgen receptor (AR) signaling pathway using the MDA cell line (AID 743042; also: nearly all actives have a fitted effect of over 55% in size). An outline of the steps:
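Antagonist mode: compounds plus R1881 agonist added to MDA-kb2 AR-luc cells, incubated 16 h at 37C. Luciferase reporter luminescence quantified, with multiplexed CellTiter-Fluor readout for cell viability.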

Test [20] can be described thus: qHTS assay to test for compound auto fluorescence at 535 nm (green) in HepG2 cell free culture (AID 720686).
% is scaled to controls: 0 for no effect and ±100 for the full control effect.

Chain of Androgen receptor (Homo sapiens) (P10275 whole entry, looked up): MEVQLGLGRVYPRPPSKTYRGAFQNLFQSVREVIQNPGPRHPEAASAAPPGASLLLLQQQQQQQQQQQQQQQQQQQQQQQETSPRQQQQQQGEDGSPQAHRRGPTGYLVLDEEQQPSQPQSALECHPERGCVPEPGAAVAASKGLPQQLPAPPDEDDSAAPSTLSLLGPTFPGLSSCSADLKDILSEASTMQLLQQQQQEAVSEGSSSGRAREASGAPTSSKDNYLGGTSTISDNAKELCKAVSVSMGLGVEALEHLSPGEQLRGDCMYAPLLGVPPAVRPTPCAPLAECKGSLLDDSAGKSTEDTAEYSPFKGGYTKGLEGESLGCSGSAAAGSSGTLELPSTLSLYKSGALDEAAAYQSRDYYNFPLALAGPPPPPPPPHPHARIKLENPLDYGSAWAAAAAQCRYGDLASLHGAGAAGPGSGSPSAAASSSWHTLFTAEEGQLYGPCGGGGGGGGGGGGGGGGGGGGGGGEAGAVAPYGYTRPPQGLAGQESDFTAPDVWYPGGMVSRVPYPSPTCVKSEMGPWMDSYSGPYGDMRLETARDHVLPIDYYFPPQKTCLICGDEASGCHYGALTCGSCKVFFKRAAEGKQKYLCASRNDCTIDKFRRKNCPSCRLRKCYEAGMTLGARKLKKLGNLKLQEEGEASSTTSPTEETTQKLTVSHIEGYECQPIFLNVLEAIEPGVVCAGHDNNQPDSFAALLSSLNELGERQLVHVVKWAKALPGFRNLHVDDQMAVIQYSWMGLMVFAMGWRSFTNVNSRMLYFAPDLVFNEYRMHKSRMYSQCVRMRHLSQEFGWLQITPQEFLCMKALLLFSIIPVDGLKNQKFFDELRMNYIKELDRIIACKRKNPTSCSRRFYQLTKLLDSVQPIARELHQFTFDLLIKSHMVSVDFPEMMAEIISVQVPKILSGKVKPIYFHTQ
Chain of Glucocorticoid receptor (Homo sapiens) (P04150 whole entry, looked up): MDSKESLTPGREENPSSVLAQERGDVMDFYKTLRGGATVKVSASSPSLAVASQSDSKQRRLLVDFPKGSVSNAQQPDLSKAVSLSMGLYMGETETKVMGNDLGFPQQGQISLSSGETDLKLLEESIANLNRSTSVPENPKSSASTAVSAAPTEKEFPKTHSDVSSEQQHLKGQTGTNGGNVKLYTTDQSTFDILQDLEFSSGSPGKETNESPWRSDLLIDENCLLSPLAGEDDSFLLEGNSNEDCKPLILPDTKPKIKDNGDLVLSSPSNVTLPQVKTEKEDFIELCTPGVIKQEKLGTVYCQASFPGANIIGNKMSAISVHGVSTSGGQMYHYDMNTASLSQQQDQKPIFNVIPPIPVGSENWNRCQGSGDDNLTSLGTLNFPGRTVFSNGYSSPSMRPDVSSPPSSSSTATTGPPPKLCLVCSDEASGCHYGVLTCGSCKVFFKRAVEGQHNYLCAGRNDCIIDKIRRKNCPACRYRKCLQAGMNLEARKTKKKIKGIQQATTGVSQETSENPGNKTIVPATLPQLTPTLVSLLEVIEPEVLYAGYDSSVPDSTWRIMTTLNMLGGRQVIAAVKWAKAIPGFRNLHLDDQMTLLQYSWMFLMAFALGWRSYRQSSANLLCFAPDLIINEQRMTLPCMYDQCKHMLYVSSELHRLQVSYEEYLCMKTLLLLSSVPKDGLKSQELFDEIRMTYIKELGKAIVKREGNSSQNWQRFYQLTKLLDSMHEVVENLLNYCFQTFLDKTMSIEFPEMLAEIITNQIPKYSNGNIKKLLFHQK

For `[Cl-].[Cl-].[Cl-].[Yb+3]`, the compound was classed as inactive in test [1], in test [3], in test [4] and in test [5]. In addition, the Potency result in [2], in [6], in [7], in [8], in test [9] and in test [10] was “inactive” each time. The Potency entry in test [11], in test [12] and in test [13] was “inactive” in each case.
As for `S=C=Nc1ccccc1`, the outcome in test [1], in test [3], in test [4], in test [5], in test [17] and in [18] was inactive. The Potency result in test [2], in test [6], in test [7], in [14], in test [15] and in [9] was “inactive” in each case. The Potency result in test [11], in test [12], in [16], in test [13] and in [19] was “inactive” throughout.
Turning to `O=C1C[C@@H]2OCC=C3CN4CC[C@]56c7ccccc7N1[C@H]5[C@H]2[C@H]3C[C@H]46`, the result in [1], in test [3], in [4] and in [5] was inactive. The Potency entry in test [2], in test [6], in test [20], in [7], in test [8] and in [12] was “inactive” throughout. Besides, the Potency result in test [13] is “inactive”. The Potency in test [9] was 26.6 µM (active); in test [10] it was “inactive and 26.6 µM (active)”; in test [11], “inactive and 29.8 µM (active)”.
Regarding `CC(C)c1c(CN(C)C(C)Cc2ccccc2)n(C)n(-c2ccccc2)c1=O` (configuration not stated), in test [1], the fluorescence, % of fluorescein is -0.0005% [at 18.6 µM] (inactive). Moreover, the fluorescence, % of fluorescent control in test [2] was 0.024% [at 18.6 µM] (inactive); in test [4], 0.362% [at 18.6 µM] (inactive); in test [6], -0.0993% [at 18.6 µM] (inactive); in test [7], 0.105% [at 18.6 µM] (inactive). Also, in [3], the activity change was -0.0364% [at 18.6 µM] (inactive). For the same compound, in test [5], the fluorescence, % of Rose Bengal was -0.353% [at 18.6 µM] (inactive). Moreover, the Potency entry in [14], in test [15], in test [8], in [12] and in test [13] was “inactive” throughout. Further, in [9], the Potency was 6.39 µM (active).
`N#CCCl`: the outcome in [1], in [3], in test [4] and in test [5] was inactive. Further, the Potency entry in test [2], in test [6], in test [20], in [7], in test [9] and in test [10] was “inactive” each time. Also, the Potency result in test [11], in test [12] and in test [13] was “inactive” throughout.
Regarding `CCCCC(CC)COC(=O)OOC(C)(C)C` (configuration not stated), the result in test [1], in [3], in test [4] and in [5] was inactive. The Potency result in test [2], in test [6], in test [20], in [7], in test [10] and in test [11] was “inactive” throughout. Further, the Potency result in [12] and in [13] was “inactive” throughout.
Turning to `Cc1nn(-c2cc(NS(C)(=O)=O)c(Cl)cc2Cl)c(=O)n1C(F)F`, the result in test [1], in test [3], in test [4], in test [5] and in [18] was inactive. For the same compound, the Potency entry in test [2], in test [6], in test [7], in [8], in test [9] and in test [10] was “inactive” in each case. The Potency entry in test [11], in test [12], in test [13] and in test [19] was “inactive” in each case.
